# This is a sample that favours compounds with a hit; in the whole collection about 1.1% have one here.
# Tb PFK inh-1: inhibitors of T. brucei phosphofructokinase | AID 485367 | O15648 | T. brucei PFK, ADP-Glo luminescence | Potency, µM (top dose mostly 57.5 µM), inactives show top-dose activity, negative = inhibition, actives largely listed as inhibitors | actives 0.17% (n = 330,000);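 note: 0% = uninhibited 1x PFK enzyme wells and -100% = no-enzyme wells; nearly all actives have a fitted effect of over 60% in size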
#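 1.25 nM PFK with 0.5 mM F6P and 0.1 mM ATP in 0.1 M TEA pH 8.0, 5 mM MgCl2, incubated 45 min at room temperature; ADP measured by ADP-Glo luminescence; compounds titrated up to 57 uM.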
# PGK inhibitor: inhibitors of T. brucei phosphoglycerate kinase | P07378 | PGK/GAPDH coupled, Kinase-Glo luminescence, 60 min | Potency, µM (top dose mostly 57.5 µM), for inactives: top-dose activity change, negative = inhibition, most hits filed as inhibitors | actives 0.043% (n = 380,000) | AID 602233; note: % is set by controls: 0 for no effect and ±100 for the full control effect; nearly all actives have a fitted effect of over 60% in size
#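 Luminescent ATP detection (Kinase-Glo Plus) follows a 60-minute room-temperature incubation, with wells lacking PGK as controls. Buffer: 100 mM TEA (pH 7.6), 5 mM MgCl2, 0.01% Tween-20. Coupling enzyme GAPDH (100 nM final) supplies unstable 1,3-BPG in-well.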
# VDR inhibitor: blocks the human vitamin D receptor; P11473; Potency, µM, for the others: max response, negative = inhibition, actives largely listed as inhibitors; AID 504847; actives 0.93% (n = 400,000); VDR-SRC2-3 peptide fluorescence polarization, 2 h; note: % is set by controls: 0 for no effect and ±100 for the full control effect
# Target sequence (P11473 whole entry, looked up): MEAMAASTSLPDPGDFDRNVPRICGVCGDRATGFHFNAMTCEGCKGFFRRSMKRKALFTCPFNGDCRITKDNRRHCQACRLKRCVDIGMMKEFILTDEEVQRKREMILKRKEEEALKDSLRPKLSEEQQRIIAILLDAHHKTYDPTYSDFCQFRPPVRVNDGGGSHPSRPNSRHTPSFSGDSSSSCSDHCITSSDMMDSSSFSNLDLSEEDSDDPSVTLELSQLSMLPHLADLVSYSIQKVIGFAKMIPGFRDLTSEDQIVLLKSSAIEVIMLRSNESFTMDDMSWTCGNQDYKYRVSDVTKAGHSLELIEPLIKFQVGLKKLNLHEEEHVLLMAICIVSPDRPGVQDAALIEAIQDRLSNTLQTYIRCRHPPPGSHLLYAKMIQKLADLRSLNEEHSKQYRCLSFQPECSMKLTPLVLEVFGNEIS
#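 The screen uses fluorescence polarization to detect compounds that interfere with recruitment of the SRC2-3 coactivator peptide to VDR; plates are read after 2 h at room temperature.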
# GLS inhibitor: blocks human kidney-isoform glutaminase activity. O94925. GLS enzymatic activity, qHTS titration. Potency, µM (top dose mostly 45.5 µM), inactives show at the top dose activity change, negative = inhibition, usual class: inhibitors. actives 0.21% (n = 410,000); note: % is set by controls: 0 for no effect and ±100 for the full control effect
#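 Two-point fluorescence kinetic (t0, 30 min RT) for hKGA; glutamate detected via glutamate oxidase–HRP–Amplex Red. Substrate: 1 mM L-glutamine solution; buffer 45 mM KH2PO4, pH 8.2.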
# Pin1 inh: inhibitors of human Pin1. Q13526. Pin1 FP peptide displacement, HiFluor488, 10 min. Potency, µM (series often up to 115 µM), inactives show at the top dose activity, negative = inhibition, hits mostly inhibitors. actives 0.009% (n = 390,000); active = well fitted inhibition curve with a large enough effect in the polarisation, with a control signal flat, not every such curve was filed as active; inconclusive = small, poorly fitted or top-dose-only effect, or effect the other way, or a change in a side signal; inactive = no such curve, though single readings can be large or run the other way; the % refers to the polarisation; note: % is set by controls: 0 for no effect and ±100 for the full control effect
# Tb PFK KinaseGlo: orthogonal confirmation of T. brucei phosphofructokinase inhibitors. shares compounds with Tb PFK inh-1. Potency, µM (highest dose often 57.5 µM), inactives show top-dose inhibition. Tb PFK enzyme, ATP depletion, Kinase-Glo Plus luminescence. actives 47% (n = 1,100); calls by dose curve; note: nearly all actives have a fitted effect of over 60% in size
# Tb PFK inh-2: validation of T. brucei phosphofructokinase inhibitors | shares compounds with Tb PFK inh-1 | purified T. brucei PFK, ADP-Glo luminescence, 45 min | Potency, µM (highest dose often 57.5 µM), without a hit: top-dose activity change, negative = inhibition, hits mostly inhibitors | actives 41% (n = 1,100) | AID 504637;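 note: plate controls were full PFK enzyme control for no effect and no enzyme control for full effect; nearly all actives have a fitted effect of over 60% in size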
# The depositor's hits bear a star; i = inactive; u = inconclusive; x = not tested or not shown; [ ] = remark or other dose. Unless noted, calls come from the whole dose curve; as a rule, active = well fitted curve in the direction sought with a large enough effect; inconclusive = small, poorly fitted or top-dose-only effect, or another doubt; inactive = no such curve, though single readings can be large; an effect the other way counts as inactive or inconclusive. Potency is the fitted concentration of half-maximal effect.
SMILES,Tb PFK inh-1,PGK inhibitor,VDR inhibitor,GLS inhibitor,Pin1 inh,Tb PFK KinaseGlo,Tb PFK inh-2
CCOCCCn1c(N)c(C(=O)Nc2sc3c(c2C(=O)OC)CCCC3)c2nc3ccccc3nc21,9.8%,-6.6%,12.2%,3.2%,17.1%,x,x
O=C(COC(=O)c1cccc(S(=O)(=O)N2CCc3ccccc3C2)c1)NCc1ccco1,10.7µM*,-1.1%,-2.3%,0.9%,0.3%,11.0%,u
C[Se]C[C@H](N)C(=O)O,x,x,7.2%,x,x,x,x
CSc1ccc(C(c2c(C)[nH][nH]c2=O)c2c(C)[nH][nH]c2=O)cc1,15.1µM*,-9.2%,-27.5%,12.2%,-6.2%,u,u
CC(=O)Nc1ccc(SCC(=O)c2ccc(Br)s2)cc1,23.9µM*,-0.4%,u,u,-3.7%,u,-24.3%
COc1ccc(C)cc1NC(=O)c1cccn(Cc2cccc([N+](=O)[O-])c2)c1=O,x,-4.3%,13.0%,1.3%,u,x,x
O=C1/C(=C/c2ccc(O)c(O)c2)Oc2cc(O)ccc21,u,-13.3%,-10.5%,8.91µM*,u,-28.9%,u
CCCC1(CCC)C(=O)NC(=NCc2ccccc2)NC1=O,-9.2%,-3.3%,4.4%,12.9%,0.3%,x,x
COc1ccc(CCCc2nnc(SCC(=O)Nc3ccc(C)c(C)c3)o2)cc1,4.4%,-2.0%,-1.7%,-4.9%,u,x,x
O=S(=O)(Nc1cc(S(=O)(=O)N2CCOCC2)ccc1O)c1ccc2c(c1)OCCCO2,u,-4.4%,25.1µM*,12.6%,-3.7%,12µM*,15.1µM*
COc1ccc(C(=O)OCC(=O)NCc2ccco2)cc1OC,u,-27.9%,5.3%,-14.9%,u,u,u
CCOC(=O)C1=C(C)c2ccccc2N(C(=O)OC)C1(C)C(=O)OCC (stereo not given),u,-11.8%,u,-12.0%,-4.4%,21.3µM*,u
S=C(NCc1ccc(Cl)c(Cl)c1)NCc1ccco1,26.9µM*,-6.8%,-17.0%,-1.0%,1.0%,10.7µM*,21.3µM*
O=C(CSC1=NS(=O)(=O)c2ccccc2N1)c1ccccc1,u,i,1.3%,11.3%,2.0%,21.3µM*,u
Cc1occc(=O)c1OC(=O)Nc1ccc(Cl)c(Cl)c1,30.1µM*,i,-12.0%,27.4%,-1.4%,u,u
Cc1cc(N(C)C)ccc1[N+](=O)[O-],u,-5.8%,-4.4%,1.0%,4.1%,u,30.1µM*
COc1ccc(-n2sc3ccc(F)cc3c2=O)cc1,6.75µM*,-6.0%,u,u,-20.9%,u,u
CCN(C(=O)CN1CCN(c2ccc(O)cc2)CC1)c1c(N)n(Cc2ccccc2)c(=O)[nH]c1=O,u,-3.7%,-29.1%,146.7%,u,u,u
CCNc1nc(NCC)n2c(SCC(=O)Nc3ccc(OC(F)F)cc3)nnc2n1,7.57µM*,-23.9%,-14.3%,-2.8%,-4.6%,5.36µM*,8.49µM*
COc1cc(SSc2cc(OC)cc([N+](=O)[O-])c2N)c(N)c([N+](=O)[O-])c1,3.38µM*,x,7.94µM*,u,-12.7%,2.39µM*,2.69µM*
COc1ccc(CCN)cc1O,x,-6.4%,-9.0%,91.6%,4.9%,x,x
CCCc1cc(N2CCN(c3ccc(OC)cc3)CC2)n2cnnc2n1,x,2.3%,-1.8%,35.4%,3.4%,x,x
COc1cc(/C=C2/C(=O)NC(=O)N(c3ccccc3)C2=O)ccc1O,15.9%,i,-13.5%,19.6%,u,x,x
CC(Nc1cccc([N+](=O)[O-])c1)C(=O)Nc1ccc(S(=O)(=O)N2CCCC2)cc1 (stereo not given),u,0.5%,-1.9%,-2.9%,-6.3%,u,u
CCN1C[C@@]2(COC)[C@H]3[C@@H](OC)[C@H]4C1[C@@]3([C@H](OC)C[C@@H]2O)[C@H]1C[C@@]2(O)[C@@H](OC(=O)c3ccccc3)[C@@H]1[C@@]4(OC(C)=O)[C@H](O)[C@@H]2OC,x,x,0.7%,x,x,x,x
COC(=O)C1=C(c2ccc(F)cc2OCc2ccccc2)C[C@@H]2CC[C@H]1N2C(=O)NCCN1CCOCC1,0.5%,2.1%,-0.5%,3.4%,-3.2%,x,x
O=C(Cc1ccc(Br)cc1)Nc1ccc(S(=O)(=O)N2CCCC2)cc1,19µM*,x,x,x,x,10.7µM*,21.3µM*
O=C(O)Cc1cccnc1C(=O)O,x,x,-4.0%,x,x,x,x
